The values that follow come from ChEMBL document CHEMBL1961873, “Compounds: GSK PKIS; Assays: Nanosyn kinase panel” (2012).

For experiment [1], the target named is T1, Serine/threonine-protein kinase DCLK2 (Homo sapiens) (UniProt Q8N568).
T1 sequence (whole entry): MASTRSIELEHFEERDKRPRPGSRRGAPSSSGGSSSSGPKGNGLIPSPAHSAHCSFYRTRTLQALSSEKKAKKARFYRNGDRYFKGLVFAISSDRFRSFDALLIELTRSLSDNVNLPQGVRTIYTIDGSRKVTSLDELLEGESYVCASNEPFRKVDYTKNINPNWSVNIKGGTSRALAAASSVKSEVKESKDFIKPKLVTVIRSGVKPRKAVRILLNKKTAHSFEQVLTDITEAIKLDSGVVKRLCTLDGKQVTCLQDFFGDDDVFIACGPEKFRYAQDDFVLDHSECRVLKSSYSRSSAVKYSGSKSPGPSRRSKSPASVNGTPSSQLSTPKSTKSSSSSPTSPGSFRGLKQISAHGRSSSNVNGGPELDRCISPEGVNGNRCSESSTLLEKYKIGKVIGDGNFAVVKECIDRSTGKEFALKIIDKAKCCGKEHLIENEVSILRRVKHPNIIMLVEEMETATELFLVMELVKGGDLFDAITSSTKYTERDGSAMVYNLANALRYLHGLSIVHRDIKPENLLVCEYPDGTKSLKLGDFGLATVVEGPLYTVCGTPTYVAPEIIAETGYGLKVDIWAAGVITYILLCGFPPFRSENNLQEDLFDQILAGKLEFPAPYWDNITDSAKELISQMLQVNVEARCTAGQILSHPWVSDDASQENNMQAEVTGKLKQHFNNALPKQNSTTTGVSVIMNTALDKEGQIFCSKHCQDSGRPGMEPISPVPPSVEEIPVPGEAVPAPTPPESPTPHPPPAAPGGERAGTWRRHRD
The following applies: at 0.1 µM.

The target of experiment [2] is T1, Serine/threonine-protein kinase DCLK2 (Homo sapiens). The following applies: at 1 µM.
For experiment [3], the target named is MAP kinase-activated protein kinase 2 (Homo sapiens) (UniProt P49137). The following applies: at 0.1 µM.
For experiment [4] the target is unchanged. The following applies: at 1 µM.
In experiment [5] the target is MAP kinase-activated protein kinase 3 (Homo sapiens) (UniProt Q16644). The following applies: at 0.1 µM.
For experiment [6] the target is unchanged. Particulars: at 1 µM.
For experiment [7], the target named is Serine/threonine-protein kinase MARK1 (Homo sapiens) (UniProt Q9P0L2). Particulars: at 0.1 µM.
Experiment [8] has the same target. Particulars: at 1 µM.
Experiment [9] addresses MAP/microtubule affinity-regulating kinase 3 (Homo sapiens) (UniProt P27448). The following applies: at 0.1 µM.
The target is the same in experiment [10]. Particulars: at 1 µM.
In experiment [11] the target is T2, MAP/microtubule affinity-regulating kinase 4 (Homo sapiens) (UniProt Q96L34).
T2 sequence (whole entry): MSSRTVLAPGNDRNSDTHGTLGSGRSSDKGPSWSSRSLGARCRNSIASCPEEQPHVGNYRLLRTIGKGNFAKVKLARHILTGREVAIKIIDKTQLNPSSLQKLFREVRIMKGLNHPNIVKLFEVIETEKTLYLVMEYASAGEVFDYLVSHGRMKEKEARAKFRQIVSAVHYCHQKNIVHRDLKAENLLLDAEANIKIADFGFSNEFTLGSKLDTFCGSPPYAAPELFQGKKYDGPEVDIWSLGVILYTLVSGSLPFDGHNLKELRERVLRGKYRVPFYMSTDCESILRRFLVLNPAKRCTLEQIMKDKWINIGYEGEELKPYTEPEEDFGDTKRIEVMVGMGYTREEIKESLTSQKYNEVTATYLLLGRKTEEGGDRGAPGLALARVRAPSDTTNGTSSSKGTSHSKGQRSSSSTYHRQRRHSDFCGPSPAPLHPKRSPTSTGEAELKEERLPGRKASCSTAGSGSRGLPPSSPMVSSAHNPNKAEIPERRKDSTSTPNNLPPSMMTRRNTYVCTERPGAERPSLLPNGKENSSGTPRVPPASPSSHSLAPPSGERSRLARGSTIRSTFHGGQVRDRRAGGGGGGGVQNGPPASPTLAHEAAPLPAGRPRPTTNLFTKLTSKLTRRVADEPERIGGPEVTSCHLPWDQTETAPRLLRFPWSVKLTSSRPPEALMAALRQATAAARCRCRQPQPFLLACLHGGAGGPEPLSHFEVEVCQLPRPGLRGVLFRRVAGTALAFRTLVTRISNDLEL
Particulars: at 0.1 µM.

The target in experiment [12] is T2, MAP/microtubule affinity-regulating kinase 4 (Homo sapiens). The following applies: at 1 µM.
Experiment [13] concerns the target Maternal embryonic leucine zipper kinase (Homo sapiens) (UniProt Q14680). Particulars: at 0.1 µM.
For experiment [14] the target is unchanged. The following applies: at 1 µM.
Experiment [15] concerns the target MAP kinase-interacting serine/threonine-protein kinase 1 (Homo sapiens) (UniProt Q9BUB5). The following applies: at 0.1 µM.
Experiment [16] shares this target. Particulars: at 1 µM.
Experiment [17] concerns the target MAP kinase-interacting serine/threonine-protein kinase 2 (Homo sapiens) (UniProt Q9HBH9). Particulars: at 0.1 µM.
The target is the same in experiment [18]. Particulars: at 1 µM.
Experiment [19] addresses Serine/threonine-protein kinase MARK2 (Homo sapiens) (UniProt Q7KZI7). Particulars: at 0.1 µM.
The target in experiment [20] is Death-associated protein kinase 1 (Homo sapiens) (UniProt P53355). Particulars: at 1 µM.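 Also: each value is a mean inhibition figure.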

In general, inhibition refers to the relative decrease from the control value, in per cent.

MAP kinase-interacting serine/threonine-protein kinase 2 (Homo sapiens), sequence (Q9HBH9 whole entry, looked up): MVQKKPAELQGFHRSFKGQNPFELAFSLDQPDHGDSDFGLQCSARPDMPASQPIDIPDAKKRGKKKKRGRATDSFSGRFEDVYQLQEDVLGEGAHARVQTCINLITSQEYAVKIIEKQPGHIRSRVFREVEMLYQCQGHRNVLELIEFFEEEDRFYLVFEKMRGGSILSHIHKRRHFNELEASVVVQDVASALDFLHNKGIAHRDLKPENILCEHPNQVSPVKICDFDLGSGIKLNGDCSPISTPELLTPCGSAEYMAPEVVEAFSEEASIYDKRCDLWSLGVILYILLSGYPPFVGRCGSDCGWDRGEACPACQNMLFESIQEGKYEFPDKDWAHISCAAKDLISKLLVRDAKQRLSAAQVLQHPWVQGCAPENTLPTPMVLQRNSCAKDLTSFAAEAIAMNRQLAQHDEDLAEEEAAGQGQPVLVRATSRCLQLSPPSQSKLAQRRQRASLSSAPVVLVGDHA
MAP kinase-activated protein kinase 2 (Homo sapiens), sequence (P49137 whole entry, looked up): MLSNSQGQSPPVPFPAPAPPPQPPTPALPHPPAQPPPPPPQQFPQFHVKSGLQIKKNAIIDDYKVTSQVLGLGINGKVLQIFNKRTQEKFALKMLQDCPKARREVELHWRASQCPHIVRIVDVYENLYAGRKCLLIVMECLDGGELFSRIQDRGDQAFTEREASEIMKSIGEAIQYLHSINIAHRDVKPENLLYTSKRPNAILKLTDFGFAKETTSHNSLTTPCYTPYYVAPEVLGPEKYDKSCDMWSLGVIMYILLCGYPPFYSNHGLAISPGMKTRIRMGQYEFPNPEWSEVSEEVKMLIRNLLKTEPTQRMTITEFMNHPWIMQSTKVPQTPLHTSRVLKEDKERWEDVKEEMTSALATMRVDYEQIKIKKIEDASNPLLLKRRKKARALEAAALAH
MAP/microtubule affinity-regulating kinase 3 (Homo sapiens), sequence (P27448 whole entry, looked up): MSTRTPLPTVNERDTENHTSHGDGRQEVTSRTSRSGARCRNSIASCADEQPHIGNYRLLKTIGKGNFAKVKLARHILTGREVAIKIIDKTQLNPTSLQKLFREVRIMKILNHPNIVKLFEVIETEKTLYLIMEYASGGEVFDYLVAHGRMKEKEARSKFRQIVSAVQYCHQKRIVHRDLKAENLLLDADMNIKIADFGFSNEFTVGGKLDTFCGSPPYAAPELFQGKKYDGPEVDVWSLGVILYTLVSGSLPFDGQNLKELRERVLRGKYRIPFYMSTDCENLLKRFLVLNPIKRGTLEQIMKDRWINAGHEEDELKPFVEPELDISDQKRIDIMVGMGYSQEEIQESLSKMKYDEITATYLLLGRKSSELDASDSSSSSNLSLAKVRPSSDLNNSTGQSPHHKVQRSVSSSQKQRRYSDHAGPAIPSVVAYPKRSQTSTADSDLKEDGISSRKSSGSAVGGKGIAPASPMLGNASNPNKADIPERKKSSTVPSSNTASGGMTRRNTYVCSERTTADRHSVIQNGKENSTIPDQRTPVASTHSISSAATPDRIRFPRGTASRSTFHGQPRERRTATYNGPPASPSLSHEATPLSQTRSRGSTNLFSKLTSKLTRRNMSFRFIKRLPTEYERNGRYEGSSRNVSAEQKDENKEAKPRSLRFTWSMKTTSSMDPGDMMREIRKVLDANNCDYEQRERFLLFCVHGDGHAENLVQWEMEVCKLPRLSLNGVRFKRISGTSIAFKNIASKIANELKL
Serine/threonine-protein kinase MARK1 (Homo sapiens), sequence (Q9P0L2 whole entry, looked up): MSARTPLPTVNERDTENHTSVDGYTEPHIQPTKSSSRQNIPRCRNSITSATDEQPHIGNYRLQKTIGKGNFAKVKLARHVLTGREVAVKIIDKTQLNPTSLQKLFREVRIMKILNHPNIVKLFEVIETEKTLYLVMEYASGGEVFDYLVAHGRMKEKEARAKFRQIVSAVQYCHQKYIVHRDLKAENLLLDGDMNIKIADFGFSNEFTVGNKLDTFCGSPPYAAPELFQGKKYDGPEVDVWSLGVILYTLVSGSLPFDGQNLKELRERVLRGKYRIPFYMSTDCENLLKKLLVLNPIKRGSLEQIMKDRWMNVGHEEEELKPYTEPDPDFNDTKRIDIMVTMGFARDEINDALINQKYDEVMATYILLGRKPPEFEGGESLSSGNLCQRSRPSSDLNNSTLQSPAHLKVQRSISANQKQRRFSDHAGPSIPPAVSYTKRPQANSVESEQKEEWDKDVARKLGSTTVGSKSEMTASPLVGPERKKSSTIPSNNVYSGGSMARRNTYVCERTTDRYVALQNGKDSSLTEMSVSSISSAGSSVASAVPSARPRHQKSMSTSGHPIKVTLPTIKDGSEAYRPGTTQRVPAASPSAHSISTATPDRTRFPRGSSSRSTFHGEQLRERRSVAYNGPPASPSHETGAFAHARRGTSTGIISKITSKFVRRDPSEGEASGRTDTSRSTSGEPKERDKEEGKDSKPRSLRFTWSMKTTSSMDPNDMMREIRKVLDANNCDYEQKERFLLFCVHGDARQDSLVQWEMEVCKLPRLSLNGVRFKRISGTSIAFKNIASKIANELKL
MAP kinase-interacting serine/threonine-protein kinase 1 (Homo sapiens), sequence (Q9BUB5 whole entry, looked up): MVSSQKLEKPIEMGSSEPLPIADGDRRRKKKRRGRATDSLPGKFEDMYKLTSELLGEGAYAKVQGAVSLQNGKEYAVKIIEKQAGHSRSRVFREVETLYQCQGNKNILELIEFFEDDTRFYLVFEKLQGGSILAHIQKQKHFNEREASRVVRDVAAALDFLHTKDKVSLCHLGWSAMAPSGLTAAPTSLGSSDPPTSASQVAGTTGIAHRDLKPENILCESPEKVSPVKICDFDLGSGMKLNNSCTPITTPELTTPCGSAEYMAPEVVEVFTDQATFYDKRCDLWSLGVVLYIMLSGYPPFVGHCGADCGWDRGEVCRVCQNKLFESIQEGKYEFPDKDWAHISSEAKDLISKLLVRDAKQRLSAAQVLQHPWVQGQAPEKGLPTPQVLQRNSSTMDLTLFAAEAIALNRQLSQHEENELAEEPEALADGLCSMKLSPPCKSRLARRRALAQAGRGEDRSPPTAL
Serine/threonine-protein kinase MARK2 (Homo sapiens), sequence (Q7KZI7 whole entry): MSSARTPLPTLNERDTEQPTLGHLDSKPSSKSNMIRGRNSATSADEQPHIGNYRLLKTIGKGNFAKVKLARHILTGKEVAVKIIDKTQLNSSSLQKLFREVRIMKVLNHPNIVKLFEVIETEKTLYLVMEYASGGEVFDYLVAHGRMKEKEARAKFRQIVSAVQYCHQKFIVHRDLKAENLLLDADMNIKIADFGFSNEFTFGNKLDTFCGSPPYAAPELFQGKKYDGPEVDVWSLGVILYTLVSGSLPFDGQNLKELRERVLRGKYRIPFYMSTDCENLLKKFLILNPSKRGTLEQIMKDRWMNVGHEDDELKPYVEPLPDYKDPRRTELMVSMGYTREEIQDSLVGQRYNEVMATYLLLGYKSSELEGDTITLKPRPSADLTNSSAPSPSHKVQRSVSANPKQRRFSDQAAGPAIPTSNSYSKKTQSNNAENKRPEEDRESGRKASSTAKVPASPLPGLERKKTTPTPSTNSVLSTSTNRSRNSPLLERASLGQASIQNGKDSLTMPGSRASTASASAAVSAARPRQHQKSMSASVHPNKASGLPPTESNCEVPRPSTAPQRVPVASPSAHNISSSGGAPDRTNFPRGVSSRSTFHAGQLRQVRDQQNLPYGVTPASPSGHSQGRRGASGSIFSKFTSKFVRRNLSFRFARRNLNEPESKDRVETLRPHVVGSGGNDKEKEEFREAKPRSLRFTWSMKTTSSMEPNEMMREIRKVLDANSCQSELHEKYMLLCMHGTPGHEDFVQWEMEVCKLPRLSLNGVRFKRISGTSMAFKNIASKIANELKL
MAP kinase-activated protein kinase 3 (Homo sapiens), sequence (Q16644 whole entry, looked up): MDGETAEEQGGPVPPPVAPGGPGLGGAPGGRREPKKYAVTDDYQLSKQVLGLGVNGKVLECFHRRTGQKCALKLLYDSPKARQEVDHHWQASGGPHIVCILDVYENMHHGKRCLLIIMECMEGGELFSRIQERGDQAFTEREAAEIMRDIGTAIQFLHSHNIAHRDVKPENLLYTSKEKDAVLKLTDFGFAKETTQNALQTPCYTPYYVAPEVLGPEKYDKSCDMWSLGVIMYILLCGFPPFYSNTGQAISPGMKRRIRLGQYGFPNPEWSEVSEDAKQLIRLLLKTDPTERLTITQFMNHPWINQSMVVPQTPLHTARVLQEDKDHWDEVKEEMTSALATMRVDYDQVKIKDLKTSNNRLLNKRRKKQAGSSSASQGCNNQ
Maternal embryonic leucine zipper kinase (Homo sapiens), sequence (Q14680 whole entry, looked up): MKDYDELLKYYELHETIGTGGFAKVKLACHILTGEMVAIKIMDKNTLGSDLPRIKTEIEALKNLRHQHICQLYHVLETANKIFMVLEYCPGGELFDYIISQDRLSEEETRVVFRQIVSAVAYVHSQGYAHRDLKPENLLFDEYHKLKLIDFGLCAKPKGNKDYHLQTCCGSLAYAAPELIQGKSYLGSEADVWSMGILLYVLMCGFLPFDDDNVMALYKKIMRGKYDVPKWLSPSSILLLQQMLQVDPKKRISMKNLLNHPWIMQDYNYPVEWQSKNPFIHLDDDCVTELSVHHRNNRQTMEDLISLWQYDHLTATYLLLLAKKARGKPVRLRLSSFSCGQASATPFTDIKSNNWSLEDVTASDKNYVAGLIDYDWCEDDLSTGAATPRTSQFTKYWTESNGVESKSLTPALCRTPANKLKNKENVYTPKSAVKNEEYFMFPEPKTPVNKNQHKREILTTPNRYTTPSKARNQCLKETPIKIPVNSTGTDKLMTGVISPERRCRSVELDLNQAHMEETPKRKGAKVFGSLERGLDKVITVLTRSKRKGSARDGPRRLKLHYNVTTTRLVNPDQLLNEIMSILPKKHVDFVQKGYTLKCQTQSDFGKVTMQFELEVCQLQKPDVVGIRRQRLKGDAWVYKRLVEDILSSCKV

On to `COc1cc2ncn(-c3cc(OCc4ccccc4Cl)c(C(N)=O)s3)c2cc1OC`, for which the inhibition is -1.31% in experiment [1]; 4.65% in [2]; -2.81% in [3]; -3.53% in experiment [4]; -5.38% in [5]; -2.78% in [6]. The inhibition in experiment [7] stood at 2.4%; in experiment [8], 9.28%; in experiment [9], 1.85%; in experiment [10] it was 9.99%; in experiment [11] it was 1.66%; in experiment [12], 9.04%. Also, the inhibition was 2.05% in experiment [13]; 8.87% in [14]; 0.61% in [15]; 7.42% in [16]; 1.58% in experiment [17]; 7.9% in [18]. The inhibition in experiment [19] came to 0.69%.

For `CCn1c(-c2nonc2N)nc2c(C#CC(C)(C)O)nc(OC[C@@H](N)c3ccccc3)cc21`, the inhibition in experiment [20] was -7.69%; in experiment [2] it was 1.63%; in [3], -3.81%; in experiment [4], -3.91%; in experiment [5], -6.12%; in experiment [6] it was -7.91%. Further, the inhibition in [7] is 0.67%; in experiment [8], 19.9%; in experiment [9], 3.1%; in [10], 28.1%; in experiment [11], 1.28%; in [12], 16.9%. Further, the inhibition in [13] is 0.84%; in [14], 27.5%; in [15], -0.06%; in experiment [16], 4.44%; in [17] it was 0.08%; in [18] it was 3.19%. For the same molecule, the inhibition in experiment [19] came out at 1.17%.

Take `NS(=O)(=O)c1cccc(-c2ccc3c(NC(=O)C4CC4)n[nH]c3c2)c1`: the inhibition is 3.03% in experiment [20]; 0.34% in experiment [1]; -1.6% in experiment [3]; -1.12% in experiment [4]; 2.07% in [5]; 2.74% in experiment [6]. Moreover, the inhibition in experiment [7] stood at 0.18%; in experiment [8], 4.41%; in experiment [9], 2.87%; in experiment [10] it was 3.86%; in experiment [11] it was 1.62%; in experiment [12], 6.55%. For the same molecule, the inhibition is 0.79% in experiment [13]; 3.48% in [14]; -0.26% in experiment [15]; 7.26% in experiment [16]; -1.27% in experiment [17]; 1.02% in experiment [18]. Also, the inhibition in experiment [19] turned out to be 0.51%.

In the case of `COC(=O)Nc1nc2cc(Oc3ccc(NC(=O)Nc4cccc(C(=O)O)c4)cc3)ccc2[nH]1`, the inhibition was 0.01% in experiment [20]; -6.21% in [1]; 0.64% in [3]; 0.43% in experiment [4]; 0.86% in [5]; -0.42% in [6]. Besides, the inhibition is 0.32% in experiment [7]; 3.08% in experiment [8]; 1.09% in [9]; 3.98% in [10]; -0.3% in experiment [11]; 1.97% in experiment [12]. Besides, the inhibition in experiment [13] was -0.21%; in experiment [14], 0.37%; in experiment [15] it was -0.48%; in experiment [16], 8.3%; in experiment [17], 0.28%; in experiment [18], 3.85%. For the same molecule, the inhibition in experiment [19] was -2.31%.

As for `O=C1NC(=O)C(c2ccc(Cl)cc2)=C1Nc1ccc(Cl)c(C(=O)O)c1`, the inhibition in experiment [20] was -1.43%; in [1], -1.2%; in [2], -0.41%; in experiment [3] it was -1.23%; in experiment [4] it was -1.83%; in [5], -0.48%. The inhibition in experiment [6] is -1%; in [7] it was -0.68%; in experiment [8], -0.26%; in experiment [9], -0.12%; in experiment [10], 1.91%; in experiment [11] it was -0.05%. For the same molecule, the inhibition in [12] was 1.71%; in experiment [13], -3.46%; in [14], 1.25%; in experiment [15], -0.24%; in [16], -0.57%; in [17] it was -0.57%. Further, the inhibition in experiment [18] was 0.11%; in experiment [19], -0.46%.

Regarding `COc1cccc(-n2ncc3c(N/N=C/c4cccc(F)c4)ncnc32)c1`, the inhibition in [20] is -1.39%; in experiment [1] it was -4.3%; in [2], 1.59%; in [3] it was -0.12%; in experiment [4] it was 0.02%; in experiment [5], 1.02%. Besides, the inhibition was 0.04% in experiment [6]; 2.19% in experiment [7]; 6.35% in experiment [8]; 0.17% in experiment [9]; -1.64% in [10]; 1.82% in [11]. The inhibition in experiment [12] came to 5.56%; in [13], 4.24%; in experiment [14], 11%; in experiment [15] it was 2.81%; in experiment [16], 11.8%; in experiment [17], 1.92%. Also, the inhibition in experiment [18] was found to be 6.42%; in experiment [19], 0.05%.

In the case of `CS(=O)(=O)CCNCc1nc(-c2ccc3ncnc(Nc4ccc(F)c(Cl)c4)c3c2)cs1`, the inhibition was 6.48% in experiment [20]; 0.59% in [1]; 1.59% in experiment [3]; 0.26% in experiment [4]; 2.16% in [5]; 1.58% in experiment [6]. Further, the inhibition is 1.43% in experiment [7]; 1.33% in experiment [8]; 1.69% in experiment [9]; -1.39% in [10]; -0.14% in [11]; 0.31% in experiment [12]. In addition, the inhibition in experiment [13] is -1.18%; in experiment [14] it was 3.48%; in experiment [15] it was 10.6%; in experiment [16], 50.4%; in experiment [17], 13.4%; in experiment [18] it was 55.7%. Also, in [19], the inhibition was -0.48%.
